HPGD block: HPGD (human) dehydrogenase inhibition | purified HPGD, NADH fluorescence kinetic, PGE2 substrate | 4.3% of 150,000 active | Potency, µM, inactives show top-dose activity change, negative = inhibition, actives largely listed as inhibitors | AID 894 | P15428; active = well fitted inhibition curve with a large enough effect, not every such curve was filed as active; inconclusive = small, poorly fitted or top-dose-only effect, or another doubt; inactive = no such curve, though single readings can be large or run the other way; note: potency is the fitted concentration of half-maximal effect
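NADH formation kinetics: reaction with 30 uM PGE2 and 1 mM NAD+ (final), 20 nM enzyme, Tris-HCl pH 8 with Tween 20, after 15 min compound preincubation at room temperature. Fluorescence change, last versus first of five reads.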
GLA spleen mod: alpha-galactosidase A (human) modulation | 0.008% of 240,000 active | AID 2107 | human spleen homogenate, 4MU-alpha-Gal fluorescence, 40 min | P06280 | Potency, µM (titrated, usually from 80 µM), inactives show top-dose activity change, negative = inhibition, usual class: inhibitors;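 note: potency is the fitted concentration of half-maximal effect; 0% = enzyme with vehicle and -100% = no enzyme basal signal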
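Fluorogenic readout (Ex 365/Em 440 nm) of 4-methylumbelliferone released from 1 mM 4-MU-alpha-galactoside by spleen homogenate, 40 min at 37C, pH 5.0. Data normalized to no-enzyme and enzyme controls; Hill-equation AC50 from compound titrations.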
PNC assembly inh: blocks assembly of the perinucleolar compartment. PC3M PTB-GFP, PNC prevalence imaging, 16 h; stronger effect = lower value. activity change (PNC), negative = inhibition, % at 10 µM. 3.1% of 140,000 active. AID 2417;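 active = readout at or below -70, meaning at least 70% loss of cells showing the perinucleolar compartment, a nuclear body marking cancer cells; inconclusive = readout between -30 and a set limit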;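 note: plate controls were DMSO wells for no effect and camptothecin positive control wells for full effect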
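PC3M cells stably expressing PTB-GFP, 750–1000 cells/well, treated 16 h at 37 °C with compound (23 nl of library stock), in duplicate. After paraformaldehyde fixation and Hoechst stain, imaged at 20x; PNC prevalence scored by image analysis.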
GLA inh pH 4.5: inhibitors of human alpha-galactosidase A at pH 4.5; purified enzyme, 4-MU-alpha-Gal fluorescence, pH 4.5; P06280; activity change, negative = inhibition, % at 105 µM; 230,000 tested, under 10 active;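 note: 0% = full activity with enzyme and -100% = basal without enzyme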
ALDH1A1 inh: blocks purified human ALDH1A1 activity | P00352 | Purified ALDH1A1, NADH fluorescence, propionaldehyde substrate | Potency, µM (top dose mostly 75.3 µM), inactives show top-dose activity, negative = inhibition, usual class: inhibitors | 7.3% of 220,000 active | AID 1030; active = well fitted inhibition curve with a large enough effect, not every such curve was filed as active; inconclusive = small, poorly fitted or top-dose-only effect, or another doubt; inactive = no such curve, though single readings can be large or run the other way;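 note: potency is the fitted concentration of half-maximal effect; plate controls were no enzyme wells and a reference inhibitor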
ALOX12 inhib: blocks human 12-lipoxygenase activity; P18054; Potency, µM (highest dose often 57.1 µM), for the others: at the highest dose activity change, negative = inhibition, most hits filed as inhibitors; purified 12-hLO, xylenol orange hydroperoxide absorbance; 0.12% of 150,000 active; AID 1452; note: potency is the fitted concentration of half-maximal effect; nearly all actives have a fitted effect of over 55% in size
Target sequence (P18054 whole entry, looked up): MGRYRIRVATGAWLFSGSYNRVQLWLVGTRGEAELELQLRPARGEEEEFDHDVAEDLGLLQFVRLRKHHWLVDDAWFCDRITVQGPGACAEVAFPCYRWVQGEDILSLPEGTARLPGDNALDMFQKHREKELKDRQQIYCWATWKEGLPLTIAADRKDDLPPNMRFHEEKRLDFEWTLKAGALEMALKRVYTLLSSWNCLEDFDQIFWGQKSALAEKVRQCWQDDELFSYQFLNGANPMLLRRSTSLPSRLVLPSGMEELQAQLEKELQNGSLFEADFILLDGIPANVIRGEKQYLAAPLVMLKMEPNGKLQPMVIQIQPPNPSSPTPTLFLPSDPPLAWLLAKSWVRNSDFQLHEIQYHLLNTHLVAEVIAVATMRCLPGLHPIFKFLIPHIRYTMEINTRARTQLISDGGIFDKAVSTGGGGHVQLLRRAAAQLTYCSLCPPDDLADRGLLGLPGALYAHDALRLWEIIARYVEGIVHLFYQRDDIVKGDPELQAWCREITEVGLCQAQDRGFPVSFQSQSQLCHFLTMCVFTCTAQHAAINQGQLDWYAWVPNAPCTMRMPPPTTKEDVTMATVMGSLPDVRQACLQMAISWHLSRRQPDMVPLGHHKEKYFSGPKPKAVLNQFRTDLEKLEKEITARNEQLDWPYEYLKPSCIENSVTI
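Purified human 12hLO (150 nM final) was preincubated with compounds for 15 min at room temperature in 25 mM Hepes pH 7.0, 0.01% Triton X-100, then reacted with 40 uM arachidonic acid for 30 min. Hydroperoxide was detected with ferrous iron/xylenol orange.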
Starred values were filed as active, the others as inactive; ? = inconclusive; · = no result given; [ ] = another dose, or the depositor's remark. The list is not random: actives were taken first. Their share in the collection is about 10%. Unless noted, calls come from the whole dose curve; as a rule, active = well fitted curve in the direction sought with a large enough effect; inconclusive = small, poorly fitted or top-dose-only effect, or another doubt; inactive = no such curve, though single readings can be large; an effect the other way counts as inactive or inconclusive. Unless noted, % is set by controls: 0 for no effect and ±100 for the full control effect.

SMILES	HPGD block	GLA spleen mod	PNC assembly inh	GLA inh pH 4.5	ALDH1A1 inh	ALOX12 inhib
COc1ccccc1C(=O)N/C(=C/c1cccc([N+](=O)[O-])c1)C(=O)Nc1cccc(C(=O)O)c1	·	6%	·	-1	-7%	·
CCCCOc1ccc(C(=O)N/C(=C/C=C/c2ccccc2)C(=O)NCCO)cc1	-9%	-5%	?	-8	1%	-1%
Cc1cc(C)nc(/N=C(\N)Nc2ccccc2-c2ccccc2)n1	·	5%	·	-2	8%	·
CCOc1cc(C2NC(=S)NC(C)=C2C(=O)Nc2ccc(OC)cc2)ccc1O (stereo not drawn)	-9%	-1%	?	-7	?	0%
S=c1[nH]nc(Cc2ccccc2)n1-c1cccc2ccccc12	16µM*	-1%	14	-5	?	-11%
O=C(NNC(=S)Nc1cccc(Cl)c1)c1ccccc1OC(F)F	-12%	0%	-10	-1	25µM*	-4%
COc1ccc(F)cc1C(=O)C1CCCN(C(=O)c2cccc(N(C)C)c2)C1 (stereo not drawn)	·	11%	·	-2	1%	·
Cc1ccc(C(C)C)c(OCc2ccc(C(=O)N/N=C/c3ccc(O)c(O)c3)cc2)c1	?	6%	-124*	3	-5%	-3%
CCN1CCN(C(=O)NC(C(=O)NC2C(=O)N3C(C(=O)O)=C(CSc4nnnn4C)CSC23)c2ccc(O)cc2)C(=O)C1=O (stereo not drawn)	-16%	4%	·	0	-3%	0%[0.00818 µM]
CCOC(=O)N1CCc2c(sc(NC(=O)CN3CCN(C)CC3)c2C(=O)Nc2ccccc2)C1	·	-17%	·	-2	14µM*	·
O=C(/C=C/c1cccc(O)c1)c1ccc(N2CCOCC2)cc1	·	3%	·	-10	·	·
CCN1CCN(S(=O)(=O)c2cc(OC)ccc2OC)CC1	-4%	-4%	-15	5	-11%	8%
CC(C)CN1C(=O)/C(=C/c2ccco2)NC1=S	?	-7%	?	0	4µM*	?
CCc1ccc(N2C(=O)CN(Cc3cc(OC)c(OC)c(OC)c3)C2=S)cc1	-8%	5%	-81*	-8	-4%	0%
CCCN1C[C@H](CSC)C[C@H]2c3cccc4[nH]cc(c34)C[C@@H]21	0%	0%[29.1 µM]	·	-8	-2%[20.9 µM]	-4%[25.6 µM]
O=C1Nc2ccccc2N=C(c2ccccc2)C1Br (stereo not drawn)	·	-9%	·	17	16µM*	·
Cc1sc2nc3n(c(=O)c2c1C)NC(=O)CC3	-13%	2%	-100*	-1	6%	-4%
O=c1cnc2cncnc2n1Cc1ccccc1Cl	·	12%	·	·	3.5µM*	·
CC1CCCN(C(=O)C2CCC(CNc3c(N4CCCCC4)c(=O)c3=O)CC2)C1 (stereo not drawn)	·	0%	·	-2	·	·
CCN(CC)C(=O)c1ccc2nc3ccccc3nc2c1	0.89µM*	-1%	28	5	?	-4%
CCN(CC(=O)Nc1ccc(C(=O)Nc2ccc(OC)cc2)cc1)Cc1nc2ccccc2c(=O)[nH]1	·	7%	·	7	·	·
CC(C)C[C@@H](CC(=O)N[C@H](CC(=O)N[C@@H]1CCCC[C@H]1C(=O)N[C@H](CC(=O)N[C@@H](CCC(=O)O)CC(=O)O)Cc1c[nH]c2ccccc12)C(C)C)NC(=O)[C@@H]1CCCC[C@H]1N	-5%	-5%	·	-11	-1%	-4%
COc1cccc(-c2nn3c(-c4ccccn4)nnc3s2)c1	32µM*	-3%	26	1	0%	0%
COc1ccc(OC)c(C2=Nn3c(nnc3-c3ccccc3OC)SC2)c1	·	4%	·	·	·	·
CN(C)c1nc(SCCOC(=O)COc2ccc(Cl)cc2Cl)nc(N(C)C)n1	16µM*	-5%	29	-7	5%	-9%
SMILES	HPGD block	GLA spleen mod	PNC assembly inh	GLA inh pH 4.5	ALDH1A1 inh	ALOX12 inhib
CCOC(=O)C(NC(=O)Nc1ccc(C(N)=O)cc1)(c1ccccc1)C(F)(F)F (stereo not drawn)	-29%	0%	39	10	1%	-2%
CCN(CC)c1ccc2c(c1)OC(N)=C(C#N)C2c1cccnc1 (stereo not drawn)	-5%	-4%	-99*	-6	1%	6%
C/C=C/COC(=O)c1[nH]c2c(c1C)C(=O)CC(c1ccc(N(C)C)cc1)C2 (stereo not drawn)	-18%	2%	?	-4	5µM*	0%
COc1ccc(OC)c(S(=O)(=O)Nc2cc(OC)c(Cl)cc2OC)c1	-11%	-3%	-3	5	?	-4%
Nc1nc(N)c2nc(CNc3ccc(C(=O)N[C@H](CCC(=O)O)C(=O)O)cc3)cnc2n1	·	·	·	·	·	-2%
c1nc(NCC2(N3CCOCC3)CCCCC2)c2ccsc2n1	-18%	7%	-100*	2	4%	3%
NS(=O)(=O)c1ccc(S(=O)(=O)NCCc2ccccc2)cc1	-12%	0%	60	6	-9%	2%
CCn1c(O)c(N=NC(=O)c2cccnc2)c2cc(Br)ccc21	·	-2%	·	-10	?	·
Cc1coc2c1C(=O)C(=O)c1c-2ccc2c(C)cccc12	·	-7%	·	-9	·	·
O=C(COC(=O)/C=C/c1ccc(S(=O)(=O)N2CCc3ccccc32)cc1)NC1CCS(=O)(=O)C1 (stereo not drawn)	·	-5%	·	-1	?	·
N#Cc1cc(-c2ccccc2)nn1-c1ccccc1	13µM*	1%	2	4	22µM*	-14%
CC(=O)c1ccc(N2CCN(C(=O)CCCc3nc4ccccc4s3)CC2)cc1	?	-10%	55	1	?	0%
Nc1ncnc(Oc2ccccc2F)c1[N+](=O)[O-]	·	-2%	·	7	10%	·
COCCNC(=O)c1ccc2c(=O)n(CCCN3CCCC3=O)c(=S)[nH]c2c1	·	2%	·	4	?	·
CN(C)CCCOC(=O)COc1ccc(Br)cc1	·	-5%	·	-6	-2%	·
O=C1Nc2ccccc2C(=O)N2CCC[C@@H]12	-3%	-6%	·	0	11%	·
O=C(Cc1ccc(Cl)cc1)Nc1ccc(N2CCCC2)cc1	-10%	6%	24	2	1%	-7%
Cc1ccc(-c2csc(NC(=O)CSc3nc(C)cc(=O)[nH]3)n2)cc1	28µM*	-17%	-89*	-3	?	-17%
CCOc1ccc(CC(=O)NNC(=S)Nc2ccccc2)cc1Br	-15%	-15%	65	-5	32µM*	-10%
O=C(c1ccc(COc2ccccc2[N+](=O)[O-])o1)N1CCCCCC1	25µM*	7%	?	0	-15%	-7%
CCCn1c(N2CCN(CC(=O)NCc3cccs3)CC2)nc2ccccc21	-10%	13%	-87*	-1	?	-7%
COc1ccc(C2C3=C(CCCC3=O)Nc3nc(SCc4ccc(C(=O)O)cc4)nn32)cc1OC (stereo not drawn)	?	?	51	1	?	-1%
Cc1ccc(NC(=O)CSC2=C(C#N)C(c3ccc4c(c3)OCO4)C3=C(CCCC3=O)N2)c(C)c1 (stereo not drawn)	?	2%	12	-19	14µM*	-29%
O=C(Nc1ccc(C(=O)N2CCCC2)cc1)c1ccc2c(c1)OCO2	6.3µM*	-6%	-17	2	?	-1%
O=C1C(NS(=O)(=O)c2cccs2)=C(N2CCN(c3cccc(Cl)c3)CC2)C(=O)c2ccccc21	-14%	4%	-12	-5	3.2µM*	-5%
CCn1c2ccccc2c2nnc(SCC(=O)OCN3C(=O)c4ccccc4C3=O)nc21	·	-4%	?	4	2%	-3%
